aSyn yeast rescue – qHTS of alpha-syn Inhibitors: NCGC Sytravon Library Screen; S. cerevisiae alpha-synuclein toxicity rescue, BacTiter-Glo growth, 24 h; Potency, µM (series often up to 46.1 µM), actives largely listed as activators; 0.02% of 94,000 active; AID 1347070, 2019; active = well fitted activation curve with a large enough effect; also: 0% is about no effect
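Growth restoration measured by BacTiter-Glo luminescence after 24 hr at 30 deg C; alpha-synuclein yeast, raffinose-pregrown to mid-log, were added at OD600=0.02 in galactose medium onto pinned compounds.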
Numbers without * were called inactive; i = inactive. This is one part of a sample in which hits are shown more often than they occur. Potency is read from the fitted curve at half-maximal effect.

SMILES	aSyn yeast rescue
COc1cc(NC(=O)CSc2nc(-c3ccc(C(C)C)cc3)no2)cc(OC)c1	i
O=C(CCSCc1ccccc1Cl)NCc1ccc(F)cc1Cl	i
Cc1ccccc1C(=O)Nc1cccc(NC(=O)c2ccc(C(C)(C)C)cc2)c1	i
Cc1ccc(CNC(=O)CSCc2nc(-c3ccc(Cl)cc3)oc2C)cc1	i
CCOc1ccc(C2c3[nH]c4ccccc4c3CCN2C(=O)CSc2ccccc2)cc1 (stereo unspecified)	i
O=S(=O)(Nc1ccc(-c2ccc(N3CCCCC3)nn2)cc1)c1ccc(OC(F)(F)F)cc1	i
COc1cc2c(C(=O)N3CCN(c4ccc(C)cc4)C(C)C3)cn(CC(C)C)c(=O)c2cc1OC (stereo unspecified)	i
CCCCOc1ccc(OC(=O)c2sc3ncn(Cc4cccc(F)c4)c(=O)c3c2C)cc1	i
Cc1ccc(/C=C(\C#N)c2nc3ccccc3c(=O)[nH]2)cc1	i
CCc1ccccc1N(CC)C(=O)Cn1nc(Cc2ccncc2)c2ccccc2c1=O	i
CC(=O)c1cccc(NC(=O)c2nc3ccccc3n(C)c2=O)c1	i
CCn1c(=O)c2cc(C(=O)N3CCN(c4cccc(OC)c4)CC3)sc2c2ccccc21	i
Cc1ccc(/C=C/c2onc(C)c2S(=O)(=O)N2CCC(C(=O)N3CC(C)Oc4ccccc43)CC2)cc1 (stereo unspecified)	i
Cn1cnc2c(=O)oc3ccc(S(=O)(=O)N4CCN(c5cccc(Cl)c5)CC4)cc3c21	i
CN1C(=O)c2ccccc2Sc2ccc(NC(=O)N3CCN(c4ccc(F)cc4)CC3)cc21	i
CCC(=O)N1CCc2cc(Br)cc(S(=O)(=O)CCC(=O)N3CCN(c4ccccc4F)CC3)c21	i
COc1ccccc1CNC(=O)c1cc2ccc3ccc(C)[nH]c3c2n1	i
Cc1oc(-c2ccc(Cl)cc2)nc1CSCC(=O)NCc1ccccc1Cl	i
Cc1cccc2sc(N(Cc3cccnc3)C(=O)c3ccco3)nc12	i
CN1CCN(c2oc(/C=C/c3ccc(F)cc3)nc2C#N)CC1	i
CCOc1ccc(C(=O)Nc2nnc(S(=O)(=O)N(CC)c3ccccc3C)s2)cc1	i
Cc1cc(C)c2nc(N(Cc3cccnc3)C(=O)c3cccs3)sc2c1	i
O=C(CSc1oc(-c2ccc(F)cc2)nc1S(=O)(=O)c1ccccc1)c1ccc(Cl)cc1	i
COc1ccc(Nc2c3c(nc4ccc(NC(=O)c5cc(Cl)ccc5OC)cc24)CCCC3)cc1OC	i
Cc1ccc(NC(=O)CN2C(=O)CSc3ccc(S(=O)(=O)N(C)C)cc32)cc1C	i
SMILES	aSyn yeast rescue
Cc1c(C(=O)N(C)c2cccc(C(F)(F)F)c2)sc2nc3n(c(=O)c12)CCCCC3	i
O=c1c2oc3ccccc3c2n(Cc2ccc(Cl)cc2)c(=O)n1Cc1ccco1	i
CCOC(=O)c1ccc(CN(Cc2ccccc2C)S(=O)(=O)c2ccc(F)c(C)c2)cc1	i
O=c1c(-c2cc(-c3ccc(F)cc3)nc3c2COc2ccc(Cl)cc2-3)coc2ccc(F)cc12	i
CSc1cccc(NC(=O)c2ccc3c(c2)CCCN3S(C)(=O)=O)c1	i
CC(=O)N1c2ccc(S(=O)(=O)NCc3ccc(Cl)cc3)cc2CC1C (stereo unspecified)	i
Cc1ccc(C2c3[nH]c4ccccc4c3CCN2C(=O)CSCc2ccc(F)cc2)cc1 (stereo unspecified)	16µM*
CC(=O)c1cccc(NC(=O)c2noc3c2CSc2ccccc2-3)c1	i
CCC(C(=O)NCCc1ccc(OC)c(OC)c1)n1nc(C)c2sc3ccccc3c2c1=O (stereo unspecified)	i
Cc1cc(C)cc(OCC(=O)Nc2nc3c(s2)CC(C(C)(C)C)CC3)c1 (stereo unspecified)	i
CCc1ccc(NC(=O)CN(c2ccc(C)cc2)S(=O)(=O)c2cccs2)cc1	i
O=C(CCSCc1cccc(Cl)c1)NCc1ccc(F)cc1Cl	28µM*
CC1CCN(S(=O)(=O)c2ccc3nc(NCc4ccccc4)ccc3c2)CC1	i
O=C(OCc1ccccc1F)c1ccc(-c2nnn(Cc3ccccc3)n2)cc1	i
COc1ccc(NC(=O)c2c(NCc3ccc(C)o3)sc3c2CCC(C)C3)cc1 (stereo unspecified)	14µM*
Cc1nc2scc(C)n2c(=O)c1S(=O)(=O)Nc1cccc(C(F)(F)F)c1	11µM*
Cc1ccc(S(=O)(=O)c2nc(-c3ccc(F)cc3)oc2SCC(=O)c2ccccc2)cc1	i
Cc1ccc(-n2nc(CO)c(C(=O)NCc3cccnc3)n2)cc1C	i
COc1cc2ccccc2cc1C(=O)N1CCN(c2nc3c(C)cc(C)cc3s2)CC1	i
Cc1ccc(OC(=O)c2cc(-c3ccc4c(c3)OCCO4)on2)c(C)c1	i
Cc1ccc2nc(N(Cc3cccnc3)C(=O)Cc3ccccc3)sc2c1	i
COc1ccccc1-n1ncc2c(=O)[nH]c(SCC(=O)Nc3ccc(Cl)cc3)nc21	i

Screening results (PubChem)
